# Laboratory results as given in article PMC7862700, “An all-to-all approach to the identification of sequence-specific readers for epigenetic DNA modifications on cytosine”.
# Legend:
# Test in all cases: DAPPL (digital affinity profiling via proximity ligation, sequencing); 10 mM Tris-HCl pH 7.5, 50 mM NaCl, 1 mM DTT, 4% glycerol, room temperature, 30 min; GST-TFs on glutathione beads, 16-mer random dsDNA library, 0.1% formaldehyde crosslink after washing; high values mean tight binding
# FEV = biological target: T1, FEV (Homo sapiens, UniProt Q99581 1-238); settings: protein: recombinant; tags: N-terminal GST; dsDNA, one strand shown
# T1 sequence: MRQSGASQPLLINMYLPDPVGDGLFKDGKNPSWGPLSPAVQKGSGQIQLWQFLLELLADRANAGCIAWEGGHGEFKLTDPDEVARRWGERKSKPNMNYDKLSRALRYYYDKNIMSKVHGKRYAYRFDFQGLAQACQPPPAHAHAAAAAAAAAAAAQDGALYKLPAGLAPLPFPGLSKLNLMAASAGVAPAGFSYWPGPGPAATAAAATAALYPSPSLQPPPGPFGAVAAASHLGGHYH
# Procedure, shortened: (§1)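 Pools of DNA-barcoded human transcription factors, expressed in yeast as GST fusions on glutathione beads and combined with a tag-only sample, were incubated with 200 nmole of a 16-mer random double-stranded DNA library. Incubation took 30 min at room temperature in Tris/NaCl/DTT/glycerol buffer and was followed by washing, 0.1% formaldehyde crosslinking, proximity ligation (BsaI/T4 ligase, 1 h, 37 °C), PCR amplification and sequencing on an Illumina NextSeq500. Binding signal is the ratio of a hexamer's read frequency for a factor to its frequency for the tag-only sample.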
# ETV5 = ETV5 (Homo sapiens, UniProt P41161 1-510); settings: protein: recombinant; tags: N-terminal GST; dsDNA, one strand shown
# Chain of ETV5 (P41161 whole entry): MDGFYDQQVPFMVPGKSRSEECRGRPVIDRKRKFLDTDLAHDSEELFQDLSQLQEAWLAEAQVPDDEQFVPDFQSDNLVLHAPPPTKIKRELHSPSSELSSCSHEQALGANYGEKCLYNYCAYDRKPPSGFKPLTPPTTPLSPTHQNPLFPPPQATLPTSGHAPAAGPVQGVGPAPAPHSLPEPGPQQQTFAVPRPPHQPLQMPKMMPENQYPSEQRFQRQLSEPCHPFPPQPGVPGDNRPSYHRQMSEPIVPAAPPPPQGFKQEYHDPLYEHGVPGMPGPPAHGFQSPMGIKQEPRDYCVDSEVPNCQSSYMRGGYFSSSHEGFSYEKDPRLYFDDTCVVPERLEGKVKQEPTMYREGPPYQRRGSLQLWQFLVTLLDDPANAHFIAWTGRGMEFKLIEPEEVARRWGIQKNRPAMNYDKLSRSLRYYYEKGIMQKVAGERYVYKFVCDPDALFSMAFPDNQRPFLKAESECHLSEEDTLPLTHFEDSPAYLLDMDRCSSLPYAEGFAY
# Procedure, shortened: as §1
# HSF1 = HSF1 (Homo sapiens, UniProt Q00613 1-529); settings: protein: recombinant; tags: N-terminal GST; chain copies: 3; dsDNA, one strand shown
# Chain of HSF1 (Q00613 whole entry): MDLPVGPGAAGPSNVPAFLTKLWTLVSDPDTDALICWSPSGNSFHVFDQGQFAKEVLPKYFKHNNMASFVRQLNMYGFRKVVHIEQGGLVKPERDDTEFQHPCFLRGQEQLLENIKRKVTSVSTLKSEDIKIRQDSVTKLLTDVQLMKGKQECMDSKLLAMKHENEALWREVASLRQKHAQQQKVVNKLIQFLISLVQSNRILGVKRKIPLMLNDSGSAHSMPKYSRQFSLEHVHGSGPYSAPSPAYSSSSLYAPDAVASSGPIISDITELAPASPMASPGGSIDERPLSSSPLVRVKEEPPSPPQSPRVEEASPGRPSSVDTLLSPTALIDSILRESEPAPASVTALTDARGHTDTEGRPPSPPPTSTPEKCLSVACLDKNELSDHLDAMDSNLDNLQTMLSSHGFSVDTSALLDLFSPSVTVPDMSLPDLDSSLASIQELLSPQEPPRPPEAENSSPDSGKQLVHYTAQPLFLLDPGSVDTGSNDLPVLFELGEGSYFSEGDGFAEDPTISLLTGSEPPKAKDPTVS
# Procedure, shortened: as §1
# SPIC = biological target: T2, SPIC (Homo sapiens, UniProt Q8N5J4 1-248); settings: protein: recombinant; tags: N-terminal GST; dsDNA, one strand shown
# T2 sequence: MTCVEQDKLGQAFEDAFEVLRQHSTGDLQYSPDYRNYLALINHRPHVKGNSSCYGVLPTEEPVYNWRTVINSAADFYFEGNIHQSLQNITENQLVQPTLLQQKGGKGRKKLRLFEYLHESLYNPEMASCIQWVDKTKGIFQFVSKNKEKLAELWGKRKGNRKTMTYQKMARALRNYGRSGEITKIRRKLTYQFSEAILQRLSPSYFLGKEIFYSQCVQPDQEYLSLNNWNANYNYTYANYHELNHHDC
# Procedure, shortened: as §1
# ELF4 = ELF4 (Homo sapiens, UniProt Q99607 1-663); settings: protein: recombinant; tags: N-terminal GST; dsDNA, one strand shown
# Chain of ELF4 (Q99607 whole entry): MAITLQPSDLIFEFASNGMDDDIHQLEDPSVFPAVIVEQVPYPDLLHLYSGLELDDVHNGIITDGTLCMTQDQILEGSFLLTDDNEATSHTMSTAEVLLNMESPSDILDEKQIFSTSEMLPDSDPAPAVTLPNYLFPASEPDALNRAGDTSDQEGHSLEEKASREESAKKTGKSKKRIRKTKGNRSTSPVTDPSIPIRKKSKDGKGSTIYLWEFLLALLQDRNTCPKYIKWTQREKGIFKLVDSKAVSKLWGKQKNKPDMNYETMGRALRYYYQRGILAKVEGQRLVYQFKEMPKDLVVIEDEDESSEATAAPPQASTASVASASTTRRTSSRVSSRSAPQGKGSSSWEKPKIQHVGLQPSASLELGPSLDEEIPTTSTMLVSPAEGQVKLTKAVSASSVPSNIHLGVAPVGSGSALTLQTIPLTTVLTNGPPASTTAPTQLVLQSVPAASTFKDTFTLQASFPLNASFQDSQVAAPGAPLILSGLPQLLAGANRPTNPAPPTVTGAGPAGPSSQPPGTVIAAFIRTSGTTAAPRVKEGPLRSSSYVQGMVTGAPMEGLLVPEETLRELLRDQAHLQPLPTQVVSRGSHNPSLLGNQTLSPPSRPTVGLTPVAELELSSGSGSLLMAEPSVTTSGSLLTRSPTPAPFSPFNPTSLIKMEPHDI
# Procedure, shortened: as §1
# ELK4 = biological target: T3, ELK4 (Homo sapiens, UniProt P28324-2 1-405); settings: protein: recombinant; tags: N-terminal GST; dsDNA, one strand shown
# T3 sequence: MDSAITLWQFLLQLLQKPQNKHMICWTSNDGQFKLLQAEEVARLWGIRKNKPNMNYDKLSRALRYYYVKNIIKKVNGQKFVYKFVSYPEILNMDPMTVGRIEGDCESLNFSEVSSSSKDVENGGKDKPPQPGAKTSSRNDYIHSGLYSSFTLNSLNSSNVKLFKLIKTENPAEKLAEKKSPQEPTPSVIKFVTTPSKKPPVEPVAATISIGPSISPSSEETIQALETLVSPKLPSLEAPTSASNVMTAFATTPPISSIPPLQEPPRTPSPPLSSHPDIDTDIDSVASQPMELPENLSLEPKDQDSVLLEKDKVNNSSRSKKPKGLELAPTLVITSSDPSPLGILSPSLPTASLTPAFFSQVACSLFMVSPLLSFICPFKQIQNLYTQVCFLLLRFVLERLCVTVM
# Procedure, shortened: as §1
# ETV2 = biological target: T4, ETV2 (Homo sapiens, UniProt O00321 1-342); settings: protein: recombinant; tags: N-terminal GST; dsDNA, one strand shown
# T4 sequence: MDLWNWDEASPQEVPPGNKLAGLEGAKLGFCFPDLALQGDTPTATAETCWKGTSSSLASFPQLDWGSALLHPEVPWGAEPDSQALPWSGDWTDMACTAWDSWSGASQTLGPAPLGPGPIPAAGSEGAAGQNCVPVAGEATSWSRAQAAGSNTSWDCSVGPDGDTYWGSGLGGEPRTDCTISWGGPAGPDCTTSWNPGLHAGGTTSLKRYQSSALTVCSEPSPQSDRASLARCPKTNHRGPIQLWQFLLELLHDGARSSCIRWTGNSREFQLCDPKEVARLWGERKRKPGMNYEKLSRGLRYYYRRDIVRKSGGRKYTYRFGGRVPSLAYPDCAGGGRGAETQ
# Procedure, shortened: as §1
# ELF3 = biological target: T5, ELF3 (Homo sapiens, UniProt P78545 1-371); settings: protein: recombinant; tags: N-terminal GST; dsDNA, one strand shown
# T5 sequence: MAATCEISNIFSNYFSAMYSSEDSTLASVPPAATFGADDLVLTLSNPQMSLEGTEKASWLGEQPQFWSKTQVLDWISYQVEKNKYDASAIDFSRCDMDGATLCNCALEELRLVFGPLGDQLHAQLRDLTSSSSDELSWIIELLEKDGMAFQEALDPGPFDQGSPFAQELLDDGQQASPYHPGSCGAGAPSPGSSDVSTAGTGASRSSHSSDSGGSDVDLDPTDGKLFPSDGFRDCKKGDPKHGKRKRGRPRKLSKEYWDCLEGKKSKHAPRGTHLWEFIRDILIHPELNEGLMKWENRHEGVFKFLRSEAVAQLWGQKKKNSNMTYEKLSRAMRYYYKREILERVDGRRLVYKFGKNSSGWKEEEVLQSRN
# Procedure, shortened: as §1
# CRX = CRX (Homo sapiens, UniProt O43186 1-299); settings: protein: recombinant; tags: N-terminal GST; dsDNA, one strand shown
# Chain of CRX (O43186 whole entry): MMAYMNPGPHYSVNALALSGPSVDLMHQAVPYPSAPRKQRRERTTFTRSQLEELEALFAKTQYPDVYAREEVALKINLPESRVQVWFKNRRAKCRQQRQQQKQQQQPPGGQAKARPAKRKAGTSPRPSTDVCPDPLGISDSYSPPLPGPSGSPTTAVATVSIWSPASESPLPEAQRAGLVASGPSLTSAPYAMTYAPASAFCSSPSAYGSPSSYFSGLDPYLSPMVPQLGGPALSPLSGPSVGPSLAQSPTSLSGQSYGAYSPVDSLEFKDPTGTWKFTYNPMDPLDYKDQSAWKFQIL
# Procedure, shortened: as §1
# ETV1 = ETV1 (Homo sapiens, UniProt P50549 1-477); settings: protein: recombinant; tags: N-terminal GST; dsDNA, one strand shown
# Chain of ETV1 (P50549 whole entry): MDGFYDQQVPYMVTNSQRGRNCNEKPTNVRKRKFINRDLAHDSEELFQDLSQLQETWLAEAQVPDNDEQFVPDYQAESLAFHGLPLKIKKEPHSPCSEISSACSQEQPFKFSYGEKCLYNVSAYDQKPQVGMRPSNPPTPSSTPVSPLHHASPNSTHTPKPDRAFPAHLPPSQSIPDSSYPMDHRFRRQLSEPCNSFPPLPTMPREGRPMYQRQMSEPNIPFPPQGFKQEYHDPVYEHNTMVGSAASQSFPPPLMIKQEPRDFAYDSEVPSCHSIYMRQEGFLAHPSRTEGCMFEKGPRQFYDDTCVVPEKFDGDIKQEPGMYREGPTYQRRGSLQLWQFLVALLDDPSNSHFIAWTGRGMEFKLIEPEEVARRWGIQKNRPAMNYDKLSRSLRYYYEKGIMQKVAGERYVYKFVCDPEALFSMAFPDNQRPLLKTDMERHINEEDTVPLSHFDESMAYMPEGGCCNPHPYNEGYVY
# Procedure, shortened: as §1
# ERF = biological target: T6, ERF (Homo sapiens, UniProt P50548 1-548); settings: protein: recombinant; tags: N-terminal GST; dsDNA, one strand shown
# T6 sequence: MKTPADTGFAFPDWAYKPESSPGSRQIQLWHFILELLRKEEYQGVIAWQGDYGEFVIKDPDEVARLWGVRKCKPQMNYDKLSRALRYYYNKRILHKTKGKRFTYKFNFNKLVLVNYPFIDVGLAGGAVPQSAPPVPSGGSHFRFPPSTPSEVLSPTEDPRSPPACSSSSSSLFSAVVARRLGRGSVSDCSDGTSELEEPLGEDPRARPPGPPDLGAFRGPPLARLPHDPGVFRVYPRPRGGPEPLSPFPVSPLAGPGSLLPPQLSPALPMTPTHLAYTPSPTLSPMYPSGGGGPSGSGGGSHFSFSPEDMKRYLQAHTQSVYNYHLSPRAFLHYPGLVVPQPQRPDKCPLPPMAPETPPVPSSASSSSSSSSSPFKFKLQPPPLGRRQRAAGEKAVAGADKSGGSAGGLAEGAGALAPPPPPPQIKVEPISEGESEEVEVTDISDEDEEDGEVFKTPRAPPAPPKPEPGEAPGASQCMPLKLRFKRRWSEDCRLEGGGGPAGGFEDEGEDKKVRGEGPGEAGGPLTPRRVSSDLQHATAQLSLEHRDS
# Procedure, shortened: as §1
# ETV3L = biological target: T7, ETV3L (Homo sapiens, UniProt Q6ZN32 1-361); settings: protein: recombinant; tags: N-terminal GST; dsDNA, one strand shown
# T7 sequence: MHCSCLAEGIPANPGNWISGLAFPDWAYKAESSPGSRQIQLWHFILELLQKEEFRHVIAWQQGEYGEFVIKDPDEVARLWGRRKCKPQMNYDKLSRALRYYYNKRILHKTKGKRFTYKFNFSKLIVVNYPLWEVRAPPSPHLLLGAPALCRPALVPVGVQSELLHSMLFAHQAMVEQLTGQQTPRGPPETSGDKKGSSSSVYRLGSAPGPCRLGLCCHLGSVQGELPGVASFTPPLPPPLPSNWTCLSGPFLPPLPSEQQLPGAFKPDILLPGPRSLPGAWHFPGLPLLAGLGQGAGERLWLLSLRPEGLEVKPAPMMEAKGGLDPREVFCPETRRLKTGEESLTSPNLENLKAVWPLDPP
# Procedure, shortened: as §1
# ETS2 = biological target: T8, ETS2 (Homo sapiens, UniProt P15036 1-469); settings: protein: recombinant; tags: N-terminal GST; dsDNA, one strand shown
# T8 sequence: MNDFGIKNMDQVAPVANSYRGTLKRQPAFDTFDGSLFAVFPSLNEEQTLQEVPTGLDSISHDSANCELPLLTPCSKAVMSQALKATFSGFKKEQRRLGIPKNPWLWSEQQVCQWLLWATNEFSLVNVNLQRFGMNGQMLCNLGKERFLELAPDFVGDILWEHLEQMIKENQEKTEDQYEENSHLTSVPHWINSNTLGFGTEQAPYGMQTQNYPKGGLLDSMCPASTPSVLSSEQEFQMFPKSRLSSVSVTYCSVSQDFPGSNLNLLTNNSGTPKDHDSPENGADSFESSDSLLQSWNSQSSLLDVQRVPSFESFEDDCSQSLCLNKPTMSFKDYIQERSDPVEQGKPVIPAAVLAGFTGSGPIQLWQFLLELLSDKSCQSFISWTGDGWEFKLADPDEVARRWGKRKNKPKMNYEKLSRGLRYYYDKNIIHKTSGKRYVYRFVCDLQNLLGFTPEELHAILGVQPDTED
# Procedure, shortened: as §1
# SPDEF = biological target: T9, SPDEF (Homo sapiens, UniProt O95238 1-335); settings: protein: recombinant; tags: N-terminal GST; dsDNA, one strand shown
# T9 sequence: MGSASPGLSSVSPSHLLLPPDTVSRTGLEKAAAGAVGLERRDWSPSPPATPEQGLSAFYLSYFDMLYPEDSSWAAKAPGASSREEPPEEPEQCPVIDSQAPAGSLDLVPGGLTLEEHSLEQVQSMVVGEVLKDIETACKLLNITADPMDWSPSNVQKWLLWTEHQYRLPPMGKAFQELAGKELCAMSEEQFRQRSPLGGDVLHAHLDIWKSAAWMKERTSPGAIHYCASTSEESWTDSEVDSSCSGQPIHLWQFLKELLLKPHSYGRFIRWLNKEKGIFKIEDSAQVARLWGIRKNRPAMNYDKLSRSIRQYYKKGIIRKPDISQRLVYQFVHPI
# Procedure, shortened: as §1
# ETV7 = biological target: T10, ETV7 (Homo sapiens, UniProt Q9Y603 1-341); settings: protein: recombinant; tags: N-terminal GST; dsDNA, one strand shown
# T10 sequence: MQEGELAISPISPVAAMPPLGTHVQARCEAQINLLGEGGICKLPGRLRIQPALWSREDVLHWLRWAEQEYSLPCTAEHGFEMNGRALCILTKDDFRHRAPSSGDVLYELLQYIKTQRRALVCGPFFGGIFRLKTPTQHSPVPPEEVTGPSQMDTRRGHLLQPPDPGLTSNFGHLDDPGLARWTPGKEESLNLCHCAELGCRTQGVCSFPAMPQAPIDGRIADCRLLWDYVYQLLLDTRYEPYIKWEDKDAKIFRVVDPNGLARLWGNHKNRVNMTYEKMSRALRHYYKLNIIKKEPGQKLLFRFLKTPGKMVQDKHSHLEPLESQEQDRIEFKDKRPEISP
# Procedure, shortened: as §1
# ELF5 = biological target: T11, ELF5 (Homo sapiens, UniProt Q9UKW6-2 1-255); settings: protein: recombinant; tags: N-terminal GST; dsDNA, one strand shown
# T11 sequence: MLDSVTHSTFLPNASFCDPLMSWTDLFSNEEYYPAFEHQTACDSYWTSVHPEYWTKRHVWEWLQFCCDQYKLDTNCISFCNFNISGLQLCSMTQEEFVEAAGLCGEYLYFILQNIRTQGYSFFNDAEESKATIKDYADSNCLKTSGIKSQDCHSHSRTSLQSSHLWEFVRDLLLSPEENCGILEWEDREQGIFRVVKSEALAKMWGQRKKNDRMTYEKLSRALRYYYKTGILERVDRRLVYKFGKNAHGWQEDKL
# Procedure, shortened: as §1
# ETV3 = biological target: T12, ETV3 (Homo sapiens, UniProt P41162-2 1-143); settings: protein: recombinant; tags: N-terminal GST; dsDNA, one strand shown
# T12 sequence: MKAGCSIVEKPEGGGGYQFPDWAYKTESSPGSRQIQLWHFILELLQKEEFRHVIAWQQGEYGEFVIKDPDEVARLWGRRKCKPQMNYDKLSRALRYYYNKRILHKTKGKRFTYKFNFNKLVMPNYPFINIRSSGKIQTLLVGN
# Procedure, shortened: as §1
# ETV6 = ETV6 (Homo sapiens, UniProt P41212 1-452); settings: protein: recombinant; tags: N-terminal GST; dsDNA, one strand shown
# Chain of ETV6 (P41212 whole entry): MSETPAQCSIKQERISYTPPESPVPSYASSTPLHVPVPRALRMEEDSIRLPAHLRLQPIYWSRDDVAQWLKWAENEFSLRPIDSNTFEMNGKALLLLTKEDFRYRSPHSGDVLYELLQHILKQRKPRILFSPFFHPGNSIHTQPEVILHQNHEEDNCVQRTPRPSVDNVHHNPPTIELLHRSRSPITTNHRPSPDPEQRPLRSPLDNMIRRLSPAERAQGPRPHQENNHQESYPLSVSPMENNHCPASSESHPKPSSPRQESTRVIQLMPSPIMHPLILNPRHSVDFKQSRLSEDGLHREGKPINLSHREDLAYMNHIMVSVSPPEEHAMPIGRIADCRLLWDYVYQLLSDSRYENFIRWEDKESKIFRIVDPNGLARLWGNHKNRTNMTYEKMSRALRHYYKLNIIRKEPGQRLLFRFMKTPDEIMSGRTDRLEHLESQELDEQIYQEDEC
# Procedure, shortened: as §1
sequence,measurement,setting,value
ATGCCC,binding signal,FEV,"1.34 fold enrichment (6-mer frequency, TF over GST control)"
same,binding signal,ETV5,"1.28 fold enrichment (6-mer frequency, TF over GST control)"
same,binding signal,HSF1,"1.19 fold enrichment (6-mer frequency, TF over GST control)"
same,binding signal,SPIC,"1.54 fold enrichment (6-mer frequency, TF over GST control)"
same,binding signal,ELF4,"1.33 fold enrichment (6-mer frequency, TF over GST control)"
same,binding signal,ELK4,"1.36 fold enrichment (6-mer frequency, TF over GST control)"
same,binding signal,ETV2,"1.26 fold enrichment (6-mer frequency, TF over GST control)"
same,binding signal,ELF3,"1.34 fold enrichment (6-mer frequency, TF over GST control)"
same,binding signal,CRX,"1.12 fold enrichment (6-mer frequency, TF over GST control)"
same,binding signal,ETV1,"1.31 fold enrichment (6-mer frequency, TF over GST control)"
same,binding signal,ERF,"1.31 fold enrichment (6-mer frequency, TF over GST control)"
same,binding signal,ETV3L,"1.26 fold enrichment (6-mer frequency, TF over GST control)"
same,binding signal,ETS2,"1.29 fold enrichment (6-mer frequency, TF over GST control)"
same,binding signal,SPDEF,"1.36 fold enrichment (6-mer frequency, TF over GST control)"
same,binding signal,ETV7,"1.45 fold enrichment (6-mer frequency, TF over GST control)"
same,binding signal,ELF5,"1.27 fold enrichment (6-mer frequency, TF over GST control)"
same,binding signal,ETV3,"1.32 fold enrichment (6-mer frequency, TF over GST control)"
same,binding signal,ETV6,"1.35 fold enrichment (6-mer frequency, TF over GST control)"
